# Results taken from ChEMBL document CHEMBL4513156, “CO-ADD screening of NCPRI (Romania) compounds”.
# Measured potencies and affinities stand elsewhere.
# Tested on: Klebsiella pneumoniae
# Settings: Concentration 32 ug.mL-1; ASSAY_TEST Inhibition of Bacterial Growth; detection method Absorption (OD600); MEDIA CAMHB; plate type 384well; NBS; CORNING #3640; time 18 hr
row,SMILES,Inhibition [%]
1,NNC(=O)c1ccncc1 [ISONIAZID],18.82
2,O=C(N/N=C1/C2C[C@H]3C(C2CO)[C@H]13)c1ccncc1 (stereo not given in full),15.76
3,O=C(NNC(=O)[C@@H]1C[C@H](C(=O)O)[C@@H]2CC=C[C@@H]21)c1ccncc1,15.82
4,O=C(N/N=C1\CC[C@@H]2[C@H]1[C@H](OC(=O)c1ccccc1)C[C@@H]2OC(=O)c1ccccc1)c1ccncc1,13.57
5,O=C1C[C@@H]2[C@@H](C=NNC(=O)c3ccncc3)[C@@H](C[C@H]2Cl)O1,20.62
6,O=C(N/N=C/COc1cccc(Cl)c1)c1ccncc1,5.99
7,O=C1C[C@H]2[C@H](/C=N/NC(=O)c3ccncc3)[C@H](C[C@@H]2Cl)O1,20.57
8,O=C(N/N=C1/C[C@@H]2[C@@H](C(=O)O)[C@H]1C[C@H]2Cl)c1ccncc1,18.24
9,COC(=O)C[C@H]1[C@H](/C=N\NC(=O)c2ccncc2)[C@@H](O[Si](C)(C)C(C)(C)C)C[C@@H]1Cl,21.45
10,O=C(N/N=C1\C[C@@H]2[C@@H](CO)[C@H]1C[C@H]2Cl)c1ccncc1,21.63
11,O=C(N/N=C/C[C@@H]1[C@@H](/C=C/[C@@H](O)COc2cccc(Cl)c2)[C@H](O)C[C@@H]1O)c1ccncc1,18.63
12,O=C(NN=CC[C@@H]1[C@@H](COC2CCCCO2)[C@H](OC2CCCCO2)C[C@@H]1O)c1ccncc1 (stereo not given in full),4.99
13,CC(C)(C)[Si](C)(C)OCC1C2C[C@H]3C1[C@@H]3/C2=N/NC(=O)c1ccncc1 (stereo not given in full),15.16
14,O=C(N/N=C/C[C@@H]1[C@@H](CO)[C@H](O)C[C@@H]1O)c1ccncc1,16.63
15,O=C(N/N=C/CCCO)c1ccncc1,3.72
16,O=C(NN=CC[C@@H]1[C@@H](/C=C/[C@@H](O)CCc2ccccc2)[C@H](OC(=O)c2ccccc2)C[C@@H]1O)c1ccncc1,14.41
17,O=C(NNC(=O)c1ccc([N+](=O)[O-])cc1C(=O)O)c1ccncc1,17.92
18,O=C(N/N=C1/C[C@@H]2[C@H](COC(c3ccccc3)(c3ccccc3)c3ccccc3)C[C@H](COC(c3ccccc3)(c3ccccc3)c3ccccc3)[C@@H]2C1)c1ccncc1,-5.52
19,O=C(ON/N=C/[C@@H]1[C@@H]2C[C@H](Cl)[C@H]1C[C@H]2O)c1ccncc1,14.1
20,O=C(N/N=C1/C[C@@H]2[C@H](C1)[C@H](OC(=O)c1ccccc1)C[C@@H]2OC(=O)c1ccccc1)c1ccncc1,10.86
21,CC(C)(C)[Si](C)(C)OC[C@H]1[C@H](CC=NNC(=O)c2ccncc2)[C@H](O)C[C@@H]1O[Si](C)(C)C(C)(C)C,19.31
22,O=C(N/N=C/C[C@@H]1[C@@H](/C=N/NC(=O)c2ccncc2)[C@H](O)C[C@@H]1O)c1ccncc1,9.84
23,O=C(N/N=C/C[C@@H]1[C@@H](/C=C/[C@@H](O)COc2ccccc2)[C@H](O)C[C@@H]1O)c1ccncc1,13.01
24,O=C(NNC(=O)[C@@H]1C[C@H](C(=O)O)[C@@H]2CCC[C@@H]21)c1ccncc1,17.49
25,O=C(N/N=C1/C2C[C@H]3C(C2C(=O)O)[C@@H]13)c1ccncc1 (stereo not given in full),8.85
